According to PubChem BioAssay (Tox21):
Results filed as inconclusive are left out. Active and inactive are the calls of the source. Unless noted, calls follow the shape of the dose curve; as a rule, active = well fitted curve in the direction sought with a large enough effect in the repeat runs; inconclusive = weak or mixed curves; inactive = no such curve, though single readings can be large; an effect the other way counts as inactive or inconclusive. Non-standard residues stand in square brackets, D forms with d. Residues, ends and D or L forms follow the SMILES beside them. pGlu = O=C1CC[C@@H](C(=O)O)N1; Thz = O=C(O)[C@@H]1CSCN1

What was measured:
[1] = qHTS assay for small molecule agonists of the p53 signaling pathway (AID 651631; calls by dose curve; also: nearly all actives have a fitted effect of over 15% in size; also: potency is read from the fitted curve at half-maximal effect)
How it was run: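 p53RE-bla HCT-116 cells; compounds 16 h, 37 °C; LiveBLAzer B/G FRET substrate 2 h RT; fluorescence intensity read-out, qHTS format.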

[2] = qHTS assay for small molecules that induce genotoxicity in human embryonic kidney cells expressing luciferase-tagged ATAD5 (AID 651632); also: nearly all actives have a fitted effect of over 15% in size; also: potency is read from the fitted curve at half-maximal effect
How it was run: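 Genotoxicity read-out via ATAD5-luciferase: HEK293T cells, 16 hr compound incubation at 37C, Amplite detection.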

[3] = qHTS assay for small molecule agonists of the p53 signaling pathway - cell viability (AID 651633; calls by dose curve; also: nearly all actives have a fitted effect of over 30% in size; also: potency is read from the fitted curve at half-maximal effect)
How it was run: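 p53RE-bla cells were treated with compound for 16 hours at 37 C. Cytotoxicity was then measured as CellTiter-Glo luminescence after 30 min at room temperature.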

[4] = qHTS assay for small molecules that induce genotoxicity in human embryonic kidney cells expressing luciferase-tagged ATAD5 - cell viability (AID 651634; calls by dose curve; also: nearly all actives have a fitted effect of over 25% in size; also: potency is read from the fitted curve at half-maximal effect)
How it was run: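 Live-cell protease activity (CellTiter-Fluor, fluorescence) indicates viability. HEK293T cells with luciferase-tagged ATAD5; 15.5 hr compound treatment at 37C.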

[5] = qHTS assay for small molecule disruptors of the mitochondrial membrane potential - cell viability (AID 720634; calls by dose curve;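 also: human HepG2 liver cancer cells; series mostly up to about 83 µM; nearly all actives have a fitted effect of over 20% in size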)
How it was run: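 Human hepatoma HepG2 cells were treated for 1 hr with test chemicals, then given m-MPI dye and CellTiter-Glo. Cell viability reflects luminescence proportional to cellular ATP.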

[6] = qHTS assay for small molecule disruptors of the mitochondrial membrane potential (AID 720635); also: potency is read from the fitted curve at half-maximal effect
How it was run: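 HepG2 cells exposed to compound 1 hr at 37C, then Mito-MPS dye 30 min. Ratio read of aggregate (540/590 nm) versus monomer (490/535 nm) fluorescence.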

[7] = qHTS assay to test for compound auto fluorescence at 590 nm (red) in HepG2 cells (AID 720674)
How it was run: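 Fluorescence at 590 nm emission following 540 nm excitation was recorded from HepG2 wells one hour after compound transfer, with DMSO-only wells as vehicle and Rose Bengal sodium equivalency as the scale.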

[8] = qHTS assay to test for compound auto fluorescence at 460 nm (blue) in HEK293 cells (AID 720678)
How it was run: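 Triamterene serves as the blue fluorophore standard. Compound signal at 405/460 nm is read in HEK293 wells (2,000 cells, 10% dialyzed FBS) after overnight treatment at 37C.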

[9] = qHTS assay to test for compound auto fluorescence at 590 nm (red) in HEK293 cells (AID 720679)
How it was run: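 We plated HEK293 cells in 10% dialyzed FBS medium, let them adhere for 4-5 hr, then added 23 nL compound. Overnight at 37C and 5% CO2 preceded fluorescence measurement at 540/590nm.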

[10] = qHTS assay to test for compound auto fluorescence at 535 nm (green) in HepG2 cells (AID 720675)

Measured: Potency

COCC1=C(C(=O)OC(C)OC(=O)OC(C)C)N2C(=O)[C@@H](NC(=O)/C(=N\OC)c3csc(N)n3)[C@H]2SC1 (stereo partly drawn)
not listed: [10]
inactive: all other assays above

CCCCCCCCCCCCCCCCCCOP(=O)([O-])OC1CC[N+](C)(C)CC1
inactive: all assays above

Cc1nc(NS(=O)(=O)c2ccc(N)cc2)nc(C)c1Br
not listed: [6] | [9]
inactive: all other assays above

Cc1ncc(C[n+]2csc(CCOP(=O)(O)OP(=O)(O)O)c2C)c(N)n1
not listed: [6] | [9]
inactive: all other assays above

C#CCC(Cc1cnc2nc(N)nc(N)c2n1)c1ccc(C(=O)N[C@@H](CCC(=O)O)C(=O)O)cc1 (stereo partly drawn)
active: [1] 0.266 µM | [3] 0.266 µM | [4] 0.211 µM
not listed: [8]
inactive: all other assays above

CCC(=O)OCC(=O)[C@@]1(OC(=O)CC)[C@H](C)C[C@H]2[C@@H]3CCC4=CC(=O)C=C[C@]4(C)[C@@]3(F)[C@@H](O)C[C@@]21C
active: [6] 29.8 µM
inactive: all other assays above

CCCC(=O)O[C@]1(C(=O)COC(=O)CC)[C@@H](C)C[C@H]2[C@@H]3CCC4=CC(=O)C=C[C@]4(C)[C@@]3(F)[C@@H](O)C[C@@]21C
active: [6] 26.6 µM
not listed: [10]
inactive: all other assays above

C/C=C(/CC[C@@H](C)[C@H]1CC[C@H]2C3=CC[C@H]4[C@H](C)[C@@H](O)CC[C@]4(C)[C@H]3CC[C@]12C)C(C)C
not listed: [6]
inactive: all other assays above

C/C=C1\NC(=O)[C@H]2CSSCC/C=C/[C@H](CC(=O)N[C@H](C(C)C)C(=O)N2)OC(=O)C(C(C)C)NC1=O (stereo partly drawn)
active: [1] 7.5 µM | [2] 0.0094 µM | [3] 1.5 µM | [4] 7.5 µM
not listed: [6]
inactive: all other assays above

CCOC(=O)O[C@]1(C(=O)COC(=O)CC)CC[C@H]2[C@@H]3CCC4=CC(=O)C=C[C@]4(C)[C@H]3[C@@H](O)C[C@@]21C
not listed: [6]
inactive: all other assays above

Nc1c(Br)cc(Br)cc1CNC1CCC(O)CC1 (stereo not drawn)
not listed: [6] | [9]
inactive: all other assays above

C[C@]12CC[C@@H]3c4ccc(OS(=O)(=O)O)cc4CC[C@H]3[C@@H]1CCC2=O
not listed: [6]
inactive: all other assays above

O=C(O)c1cc(O)c2c(c1)[O][Bi][O]2
not listed: [6]
inactive: all other assays above

COc1cc2[nH]c(C)c(CCN3CCN(c4ccccc4)CC3)c2cc1OC
not listed: [6]
inactive: all other assays above

CC(C(=O)O)c1ccc(C2CCCCC2)c2ccccc12 (stereo not drawn)
not listed: [6]
inactive: all other assays above

CC(C)Cc1ccc([C@@H](C)C(=O)NS(C)(=O)=O)cc1
not listed: [6]
inactive: all other assays above

Cc1cccc(Nc2ncccc2C(=O)O)c1C
not listed: [6]
inactive: all other assays above

NC(=O)c1ccc[n+]([C@@H]2O[C@H](COP(=O)([O-])OP(=O)(O)OC[C@H]3O[C@@H](n4cnc5c(N)ncnc54)[C@H](O)[C@@H]3O)[C@@H](O)[C@H]2O)c1
not listed: [6]
inactive: all other assays above

CCC(=O)OCC(=O)[C@@]1(OC(=O)CC)[C@H](C)C[C@H]2[C@H]3[C@H]([C@@H](O)C[C@@]21C)[C@@]1(C)C=CC(=O)C=C1C[C@H]3Cl
not listed: [6]
inactive: all other assays above

CCCN(CC)C(CC)C(=O)Nc1c(C)cccc1C (stereo not drawn)
not listed: [6]
inactive: all other assays above

CS(=O)(=O)c1ccc(C2=C(c3ccccc3)C(=O)OC2)cc1
not listed: [6]
inactive: all other assays above

N#Cc1ccc2c(c1)N(CCCN1CCC(O)CC1)c1ccccc1S2
active: [1] 26.6 µM
not listed: [6]
inactive: all other assays above

OC[C@H]1O[C@@H](O[C@H]2[C@H](O)[C@@H](O)[C@H](O)O[C@@H]2CO)[C@H](O)[C@@H](O)[C@@H]1O
not listed: [6]
inactive: all other assays above

CNCC(O)c1ccc(OC(=O)C(C)(C)C)c(OC(=O)C(C)(C)C)c1 (stereo not drawn)
not listed: [6]
inactive: all other assays above

CC1(O)CCC(C(C)(C)O)CC1 (stereo not drawn)
not listed: [6]
inactive: all other assays above

CCCc1ccc(C(=O)O)cc1
not listed: [6]
inactive: all other assays above

CC(O)CN(C)C (stereo not drawn)
not listed: [6]
inactive: all other assays above

CCOC(=O)Nc1ccc2c(c1)N(C(=O)CN(C)C)c1ccccc1CC2
not listed: [6]
inactive: all other assays above

CC(C)C[C@H](NC(=O)[C@@H](Cc1c[nH]c2ccccc12)NC(=O)[C@H](Cc1ccc(O)cc1)NC(=O)[C@H](CO)NC(=O)[C@H](Cc1c[nH]c2ccccc12)NC(=O)[C@H](Cc1cnc[nH]1)NC(=O)[C@@H]1CCC(=O)N1)C(=O)N[C@@H](CCCN=C(N)N)C(=O)N1CCC[C@@H]1C(=O)NCC(N)=O
not listed: [6]
inactive: all other assays above

CN(C)C=Nc1c(I)cc(I)c(CCC(=O)O)c1I
not listed: [6]
inactive: all other assays above

C=C1c2c(Cl)ccc(O)c2C(O)=C2C(=O)[C@]3(O)C(O)=C(C(N)=O)C(=O)[C@@H](N(C)C)[C@@H]3[C@@H](O)[C@H]12
not listed: [6]
inactive: all other assays above

COc1cc2c(cc1OC)CC(=O)N(CCCN(C)C[C@H]1Cc3cc(OC)c(OC)cc31)CC2
not listed: [6]
inactive: all other assays above

Cc1cccc(C)c1N(CCCc1cccnc1)C(=O)C(C)N (stereo not drawn)
not listed: [6]
inactive: all other assays above

C[C@@](Cc1ccc(O)c(O)c1)(NN)C(=O)O
not listed: [6]
inactive: all other assays above

CO[C@@]1(NC(=O)C2SC(=C(C(N)=O)C(=O)O)S2)C(=O)N2C(C(=O)O)=C(CSc3nnnn3C)CS[C@@H]21 (stereo partly drawn)
not listed: [6]
inactive: all other assays above

CC(=O)Oc1cccc(C(=O)O)c1OC(C)=O
not listed: [6]
inactive: all other assays above

O=c1[nH]cnc2[nH]cc(CN3CCCCC3)c12
not listed: [6]
inactive: all other assays above

O=C(NNCS(=O)(=O)O)c1ccncc1
not listed: [6]
inactive: all other assays above

COc1cc(C[C@@H]2NCCc3cc(O)c(O)cc32)cc(OC)c1OC
not listed: [6]
inactive: all other assays above

CC[C@H]1NC(=O)[C@@H](NC(=O)c2ncccc2O)[C@@H](C)OC(=O)[C@H](c2ccccc2)NC(=O)[C@@H]2CC(=O)CCN2C(=O)[C@H](Cc2ccccc2)N(C)C(=O)[C@@H]2CCCN2C1=O
not listed: [6]
inactive: all other assays above

O=C1CC[C@@H](C(=O)N2CSC[C@H]2C(=O)O)N1 ([pGlu]-[Thz]-OH)
not listed: [6]
inactive: all other assays above

OC[C@H]1O[C@@H](n2cnc3c2NC=NC[C@H]3O)C[C@@H]1O
not listed: [6]
inactive: all other assays above

COc1ccc(CCNC[C@H](O)c2ccc(O)cc2)cc1OC
not listed: [6]
inactive: all other assays above

CC1(C)C2CC[C@]3(C)[C@H](C(=O)C=C4[C@@H]5C[C@@](C)(C(=O)O)CC[C@]5(C)CC[C@]43C)[C@@]2(C)CC[C@@H]1O[C@H]1O[C@H](C(=O)O)[C@@H](O)[C@H](O)[C@H]1O[C@@H]1O[C@H](C(=O)O)[C@@H](O)[C@H](O)[C@H]1O (stereo partly drawn)
not listed: [6]
inactive: all other assays above

CN(CC(=O)N1CCOCC1)Cc1c(Cl)cccc1NC(=O)c1ccccc1
not listed: [6]
inactive: all other assays above

CC(C)(C)NC[C@H](O)COc1ccccc1C1CCCC1
not listed: [6] | [9]
inactive: all other assays above

CC(C)(C)CC(=O)OCC(=O)[C@@]12OC(C)(C)O[C@@H]1C[C@H]1[C@@H]3CCC4=CC(=O)C=C[C@]4(C)[C@@]3(F)[C@@H](O)C[C@@]12C
active: [6] 13.3 µM
not listed: [5] | [9]
inactive: all other assays above

NC(=O)OCC(O)COc1ccc(Cl)cc1 (stereo not drawn)
not listed: [6]
inactive: all other assays above

CCCCCCCCCCCCCCCCCC(=O)[O][Al]
not listed: [6]
inactive: all other assays above
